Experimental data as given in the supplement of paper PMC10681739.

Molecular target: RUNX1 (UniProt Q01196)
Assay: RUNX1 binding intensity (PBM fluorescence), RUNX1 alone (arbitrary fluorescence units); higher = stronger binding
Conditions: RUNX1 concentration 2 nM; ETS1 concentration 0 nM
Description: (§1)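 Cooperative gcPBM on 36-bp genomic probes with neighbouring ETS1 and RUNX1 sites. Recombinant human RUNX1 (2 nM) was incubated alone or with ETS1 (25 nM) and detected with anti-RUNX1 antibody plus Alexa488 secondary. Values are medians over 4 replicate spots; the RUNX1+ETS1 data were normalised to the RUNX1-only data. The probes sit in constant array flanks that are not printed.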
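Throughout, for RUNX1 binding intensity (PBM fluorescence) in presence of ETS1, normalised to RUNX1-only experiment: Full-length recombinant human ETS1 or RUNX1 bound to double-stranded 36-bp genomic probes on microarrays, detected by protein-specific primary antibody and Alexa488 secondary, spot fluorescence as median of four replicate spots.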
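Throughout, for RUNX1 binding intensity (PBM fluorescence), RUNX1 alone: Full-length recombinant human RUNX1 bound to double-stranded 36-bp genomic probes on a high-density microarray, scored as Alexa488 fluorescence per spot via anti-RUNX1 antibody, median of four replicate spots.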

Chain of RUNX1 (Q01196 whole entry): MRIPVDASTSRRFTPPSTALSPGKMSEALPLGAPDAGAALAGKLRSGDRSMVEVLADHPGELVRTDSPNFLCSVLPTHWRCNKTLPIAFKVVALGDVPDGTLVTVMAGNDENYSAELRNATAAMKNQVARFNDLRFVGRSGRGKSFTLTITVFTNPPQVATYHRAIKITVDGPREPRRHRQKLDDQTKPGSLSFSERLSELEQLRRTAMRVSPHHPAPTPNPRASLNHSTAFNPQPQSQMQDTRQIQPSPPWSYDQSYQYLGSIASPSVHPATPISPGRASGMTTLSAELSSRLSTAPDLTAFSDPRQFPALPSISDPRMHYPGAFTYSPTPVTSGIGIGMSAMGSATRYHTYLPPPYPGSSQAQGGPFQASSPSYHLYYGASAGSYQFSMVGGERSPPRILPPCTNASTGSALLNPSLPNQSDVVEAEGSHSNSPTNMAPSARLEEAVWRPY

| Sequence | RUNX1 binding intensity |
| --- | --- |
| TCAATGACAGGAAGTTTTTAAACCACATACGGCTAA | 904 |
| GAGAAACAGGAAGAGGGGTGGTGGTTACGGAACACG | 807 |
| AAGACAACATCCTGCCGGCACAGCCTGCGGGTTACT | 720 |
| ACACCTCAGGAAGTGGCAGAGACCACAACAAGTCAG | 816 |
| GGTGTGTTCTGGGGAGGAAGTGGGTTTTCAGGTTGT | 799 |
| GACTTTTACGGAAATAGCAGTCCAAAACCGCGTCTA | 868 |
| TGCGCCGCTTCCGCTGCCCGAGGAAGAGCCGCAGTC | 802 |

Molecular target: RUNX1 (UniProt Q01196)
Assay: RUNX1 binding intensity (PBM fluorescence) in presence of ETS1, normalised to RUNX1-only experiment (arbitrary fluorescence units); higher = stronger binding
Conditions: RUNX1 concentration 2 nM; ETS1 concentration 25 nM
Description: as §1

| Sequence | RUNX1 binding intensity |
| --- | --- |
| TCAATGACAGGAAGTTTTTAAACCACATACGGCTAA | 1810 |
| GCCCGCCCCGGAAGTGCAAACTGTGTGGTCTGGCAG | 1330 |
| TTTATCATGAATGCAGGATGTGGGCAGACTCACAGC | 1280 |
| CCTTTACGTTTTCCTGTTGCGGGTTCTATCGCTCTG | 3260 |
| TGTGTAAGAGGAAACACCAAAACCACAAATATGAAA | 3530 |
| CCTTGCAGCAACGGATGTGGGTTTTTTTTTTTCTTT | 10500 |
| GAGAAACAGGAAGAGGGGTGGTGGTTACGGAACACG | 1340 |
| AAGAAAAAGGGAGGATGTGGTTTAGCAAAAGCACTG | 2230 |
| GAAATCACATCCTTTTGCAAAACCACAGGTGTTTTG | 3340 |
| AAGACAACATCCTGCCGGCACAGCCTGCGGGTTACT | 1420 |
| AGGCCGCCTACAGGATGTTGGAAACCACAGGGCCCG | 2660 |
| GTCCCCTGAATTTTCCTGTGGTTCTTATCACCAGGT | 1360 |
| ACCCTGAAATTACCCGGATGTGGTCCCCGCGCGCGC | 1930 |
| GATATGGCAGGAAGTAGGGCCTGGAAACCGCACGGC | 2000 |
| ACACCTCAGGAAGTGGCAGAGACCACAACAAGTCAG | 1620 |
| CTCCAGGGACAACCCGGAAACCACATTGCCCAGCGT | 1500 |
| ATTTCGCTGAAAACAGGAAACCACGAAGCCCAGATG | 1250 |
| GGACCGGAAGTTAAGGCGTTCGCGGCGTGTGGTAAG | 1560 |
| TGGGCAGGAAGTGGTATCTGATTGTGGTTTTGATTT | 8180 |
| TCTAAATCACTTCCTGTTACAGAAACCACAGGCCTG | 4430 |

| Sequence | RUNX1 binding intensity |
| --- | --- |
| CGCCGAACTTCCGGCAGTAAATTCCGTGGTTTCCCT | 2400 |
| GGGACAGACTCTCCAGGATGTGGTTGGATTTTGGGC | 1040 |
| AGCCTACATCCTGCACTGCTTAACCACAGCCCGCCT | 5470 |
| TCCGGAAGTGGCACTGATGGGCGCCTGCGGCGGGGG | 1030 |
| GGTGTGTTCTGGGGAGGAAGTGGGTTTTCAGGTTGT | 1120 |
| GACTTTTACGGAAATAGCAGTCCAAAACCGCGTCTA | 1170 |
| CATTTCAGTCCAGGATGTGGGTGCACACACCGCTTC | 1430 |
| CAGTGAACAGTTTCCTGTTCCTGTGGTTTTGACTTT | 3980 |
| ATAGACTCAGGAAGTGATTGTGGTAAGATTCTATAT | 1440 |
| TCGCCCACTTCCCCACCTCTCAAAAGACCACAGGCA | 2140 |
| AGTCCTGCCCACTTCCTGCCGCAAGAGAAATCCACT | 9180 |
| TGCGCCGCTTCCGCTGCCCGAGGAAGAGCCGCAGTC | 1870 |
| AGCCACGGACTTCCGCCTACAGGTCGCCGCAGGTCC | 1700 |
| CTAGCCAGGAAGATAAAGAAGAAACCACCAAAGAGA | 834 |
| AGATTAGATGCAGGATGTGGTATACAAAGGCACGTT | 1820 |
| CTGGGCGTGGGCTTCCTGCGGCTGAGTGGCAGCTTC | 997 |
| AGTCAGCAGAGAGGAAGTGGTTAGTCCTGCCTTGAA | 1870 |
| TCCCACTGCGACGGAAGCACAGCGGTTAAGATTGCA | 910 |
| TGCTGCAGCGGCGCTTCCTGGTGGTCAGGGCGCCAT | 924 |
